Reference: PubChem BioAssay (EPA / NIEHS)
Calls of active or inactive are those of the source. How the source made its calls: active means hit-call score of the fitted dose curve at least 0.9, where 1 is the maximum; inactive means score below 0.9.

The compounds below were run on TTR (gene 7276) (assay: CCTE_GLTED_hTTR_0.125uM: CCTE's human Transthyretin (hTTR) Inhibition Assay, with 0.125uM TTR, Great Lakes Toxicology and Ecology Division (GLTED) Lab (AID 2284431);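 further: hits lower the fluorescence signal relative to DMSO baseline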).
Outline: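 Cell-free displacement of ANSA probe from 0.125uM TTR after 2 h incubation with chemical. Fluorescence read at 380 nm excitation/475 nm emission; loss of signal relative to DMSO indicates T4-site displacement.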
`CC(C)c1ccccc1O` was tested, and the AC50 was 32400 nM (active).
With `O=C(Nc1ccc2c(O)c(N=Nc3ccc(N=Nc4ccc(S(=O)(=O)O)cc4)cc3)c(S(=O)(=O)O)cc2c1)c1ccccc1` the AC50 was 9920 nM (active).
For `CCCCCCC(CO)CCCC` (configuration not stated), the AC50 was 46700 nM (active).
For `Cc1ccc(S(=O)(=O)Oc2ccc(N=Nc3ccc(-c4ccc(N=Nc5c(O)ccc6cc(S(=O)(=O)O)cc(S(=O)(=O)O)c56)c(C)c4)cc3C)cc2)cc1`, the AC50 was 912 nM (active).
With `Cc1cc(S(=O)(=O)O)ccc1N=Nc1c(O)ccc2ccccc12` the AC50 was 79 nM (active).
`COc1ccc(N=Nc2cc(C)c(N=Nc3ccc(S(=O)(=O)O)cc3)cc2OC)cc1` was tested, and the AC50 was 385 nM (active).
For `N[C@@H](Cc1cc(I)c(Oc2cc(I)c(O)c(I)c2)c(I)c1)C(=O)O`, the AC50 was 82.2 nM (active).
`CCCCC(CC)COC(=O)c1ccc(O)cc1` (configuration not stated) was tested, and the AC50 was 434 nM (active).
With `OCc1cccc(Oc2ccccc2)c1` the AC50 was 12200 nM (active).
In the case of `Nc1ccc2cc(S(=O)(=O)O)cc(O)c2c1N=Nc1ccccc1C(F)(F)F`, the AC50 is reported as 39.7 nM (active).
For `O=[N+]([O-])c1ccc(O)cc1C(F)(F)F`, the AC50 was 111 nM (active).
In the case of `Oc1ccc2cc(SSc3ccc4cc(O)ccc4c3)ccc2c1`, the AC50 is reported as 113 nM (active).
For `CCCCCCCCc1ccc(S(=O)(=O)O)cc1`, the AC50 was 2970 nM (active).
`Nc1ccccc1[N+](=O)[O-]` was tested, and the AC50 was 20300 nM (active).
`CC(C)CCCCCCCCCCCCCCC(=O)O` was tested, and the AC50 was 891 nM (active).
With `BrCc1cccc(Oc2ccccc2)c1` the AC50 was 4220 nM (active).
For `C=C[Si]1(C)O[Si](C)(C=C)O[Si](C)(C=C)O[Si](C)(C=C)O1` (configuration not stated), the AC50 was 50000 nM (active).
